Sampled rows, rich in hits. Any-hit rate of the full collection: about 4%.
DENV2 CPE rescue = inhibitors of DENV2 cytopathic effect; 1.7% of 350,000 active; AID 651640; CPE inhibition, % at 9.99 µM; DENV2-infected cells, cytopathic effect rescue, plate reader; in the data active = CPE inhibition above about 20%, passing the limit was not always enough; tested in BHK-21 cells
ERAP1 HTS inh = ERAP1 (human) enzyme inhibition; Q9NZ08; recombinant ERAP1, Leu-AMC fluorescence, 60 min; inhibition, % at 10.7 µM; 0.15% of 340,000 active;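 active = mean replicate inhibition of at least 30%, or all replicates individually reaching that 30% level; inactive = mean below 30% and not every replicate reaching it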
RAD52 inh = blocks human RAD52 DNA annealing; P43351; recombinant RAD52 DNA annealing, FRET fluorescence; inhibition, % at 18.7 µM; 0.46% of 360,000 active; AID 651710;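 active = every replicate showing at least 50% inhibition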
AF4-AF9 inh = blocks AF4 peptide binding to human AF9; P42568; AlphaScreen, biotin-AF4 peptide binding to FLAG-AF9; inhibition, % at 10 µM; 0.47% of 350,000 active; AID 651704;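 active = every replicate reaching a set inhibition limit, whatever the replicate mean, cut at about 25% in these data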
FGF22 binding = shifts melting point of recombinant human FGF22. 1.5% of 340,000 active. recombinant FGF22 thermal shift, SYPRO orange fluorescence; percent of sucrose octasulfate shift, DMSO zero. activity (Tm shift, normalised), % at 9.99 µM. AID 651658;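 active = mean Tm shift, scaled 0 neutral to 100 positive control, at about 1.3% or above, every replicate too, limit read from the data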
Hits are given with their value; - = inactive; . = no result given.

SMILES	DENV2 CPE rescue	ERAP1 HTS inh	RAD52 inh	AF4-AF9 inh	FGF22 binding
C[C@@H]1CN([C@H](C)CO)C(=O)c2cc(NC(=O)Nc3cccc4ccccc34)ccc2O[C@@H](C)CCCCO[C@@H]1CN(C)CC1CCCCC1	45	-	-	-	-
C[C@@H]1CN([C@H](C)CO)C(=O)c2cccc(NS(=O)(=O)c3cn(C)cn3)c2O[C@H]1CN(C)C(=O)Nc1ccc2c(c1)OCO2	72.4	-	-	-	-
COc1cc(CCC(=O)OCC(=O)Nc2ccc(Br)cc2F)cc(OC)c1OC	-	-	-	-	-
CN1CCN(C(=O)C[C@H]2CC[C@@H]3[C@H](COC[C@H](O)CN3S(=O)(=O)c3cccc(F)c3)O2)CC1	-	-	-	-	-
O=C(COc1ccc(S(=O)(=O)NC2CCCCC2)cc1)NC1CCCC1	-	-	-	-	43.4
CCN(C(=O)COC(=O)c1cc2c(s1)CCCCC2)C1CCS(=O)(=O)C1 (stereo not given)	59.5	-	-	-	-
CC(C)NC(=O)Nc1ccc2c(c1)C(=O)N([C@@H](C)CO)C[C@H](C)[C@H](CN(C)C)O2	-	-	-	-	-
O=C(NCC1CCCO1)C(=O)N/N=C/c1ccccc1C(=O)O (stereo not given)	-	-	-	-	43.1
COc1ccc(CNC(=O)CCS(=O)(=O)c2ccc3c(c2)NC(=O)CS3)cc1	35.1	-	-	-	-
CC(C)CC#Cc1ccc2c(c1)O[C@@H](CN(C)Cc1ccc(C(=O)O)cc1)[C@H](C)CN([C@@H](C)CO)S2(=O)=O	-	.	-	-	-
COc1ccc(NC(=O)N2CC[C@@H]3[C@@H](CO)N(C)c4ccc(Br)cc4[C@@H]32)cc1	54.4	-	-	-	-
O=C(NCCc1ccccc1)C1CCN(S(=O)(=O)N2CCOCC2)CC1	-	-	-	-	44
COc1ccc(-n2cc(C(=O)c3cc(Cl)ccc3O)cc(C#N)c2=O)cc1	-	-	-	-	-
CCCCCc1c(-c2ccccc2OC)ncn1CCc1ccccc1OC	26	-	-	-	-
O=C(C[C@@H]1CC[C@H]2[C@@H](COC[C@H](O)CN2S(=O)(=O)c2ccccc2)O1)Nc1ccccc1	-	-	-	-	-
C[C@H]1CN([C@@H](C)CO)C(=O)Cc2cc(NS(C)(=O)=O)ccc2O[C@H]1CN(C)S(=O)(=O)c1ccc(F)cc1	22.7	-	-	-	-
C[C@@H]1CN([C@@H](C)CO)C(=O)c2cc(NC(=O)CCC(F)(F)F)ccc2O[C@@H](C)CCCCO[C@@H]1CN(C)C(=O)Nc1cccc2ccccc12	-	.	.	.	-
COc1ccc(NC2CC(=O)N(c3cccc([N+](=O)[O-])c3)C2=O)cc1 (stereo not given)	-	-	-	-	-
CO[C@@H]1CN(C)C(=O)c2cc(NC(=O)C3CC3)ccc2OC[C@@H](C)N(C(=O)Nc2ccc(C(F)(F)F)cc2)C[C@H]1C	-	-	-	-	-
COc1ccc(S(=O)(=O)N[C@H]2CC[C@@H](CCn3cc(-c4ccccc4F)nn3)O[C@H]2CO)cc1	-	-	-	-	-
N#Cc1ccccc1	30.2	-	-	.	-
C[C@H]1CN([C@@H](C)CO)C(=O)c2cc(C#CCc3ccccc3)cnc2O[C@H]1CN(C)C(=O)Cc1cccnc1	-	-	-	-	-
C[C@@H]1CCCCO[C@H](CN(C)C(=O)Nc2ccccc2)[C@@H](C)CN([C@@H](C)CO)C(=O)c2cc(NS(=O)(=O)c3ccc(F)cc3)ccc2O1	-	.	.	.	-
Cc1ccc(S(=O)(=O)N(C)C[C@@H]2OCCCC[C@H](C)Oc3ccc(NS(=O)(=O)c4cn(C)cn4)cc3C(=O)N([C@@H](C)CO)C[C@@H]2C)cc1	-	-	-	-	-
NC(=S)N=Nc1c(O)n(CCCl)c2ccccc12	-	-	-	-	-
SMILES	DENV2 CPE rescue	ERAP1 HTS inh	RAD52 inh	AF4-AF9 inh	FGF22 binding
COc1ccc2c3c(n(C)c2c1)[C@H](CO)N(Cc1ccccc1OC)CC31CCN(CC2CCOCC2)CC1	-	-	-	-	-
C[C@@H]1CCCCO[C@H](CN(C)C(=O)c2ccccc2)[C@@H](C)CN([C@H](C)CO)C(=O)c2cc(NC(=O)Nc3ccc(F)cc3)ccc2O1	31.5	-	-	-	-
CCN(C(=O)COC(=O)c1ccccc1NC(=O)c1ccco1)C1CCS(=O)(=O)C1 (stereo not given)	-	-	-	-	43.2
O=C1CCCc2c1cc(C(=O)O)c(=O)n2-c1ccccc1	-	-	-	-	43
CCCCN1CC(COCc2ccccc2)Oc2cccc(N3CCCC3)c2S1(=O)=O (stereo not given)	-	-	-	-	43
C[C@H](CO)N1C[C@H](C)[C@@H](CN(C)S(=O)(=O)c2ccccc2)Oc2c(NC(=O)Nc3cccc4ccccc34)cccc2C1=O	168	-	-	-	-

From PubChem
